From PubChem BioAssay AID1456 (Vanderbilt High Throughput Screening Facility, 2008) come the findings set out here.

The structures appear in SMILES notation. Among all 190,000 compounds or so, about 4,100 (2.2%) were called active.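 How the source made its calls: active means thallium flux slope and its plate-corrected score both differing from the plate sample mean at a set confidence after two filtering rounds, in either direction; inactive means the rest.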 Only a selection was taken, and actives are over-represented in it overall.

The target in this assay is Solute carrier family 12 member 5 (Homo sapiens) (UniProt Q9H2X9). Description: KCC2 cotransporter modulators, thallium flux, primary screen, cell-based, HEK293 KCC2, FluoZin-2 fluorescence, MLSMR (AID 1456).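 Further: slope of fluorescence scaled to starting intensity during 10 to 20 s after thallium.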 The note with it: KCC2 cells, thallium flux FluoZin-2 fluorescence; at 10 µM.
Chain of Solute carrier family 12 member 5 (Homo sapiens) (Q9H2X9 whole entry, looked up): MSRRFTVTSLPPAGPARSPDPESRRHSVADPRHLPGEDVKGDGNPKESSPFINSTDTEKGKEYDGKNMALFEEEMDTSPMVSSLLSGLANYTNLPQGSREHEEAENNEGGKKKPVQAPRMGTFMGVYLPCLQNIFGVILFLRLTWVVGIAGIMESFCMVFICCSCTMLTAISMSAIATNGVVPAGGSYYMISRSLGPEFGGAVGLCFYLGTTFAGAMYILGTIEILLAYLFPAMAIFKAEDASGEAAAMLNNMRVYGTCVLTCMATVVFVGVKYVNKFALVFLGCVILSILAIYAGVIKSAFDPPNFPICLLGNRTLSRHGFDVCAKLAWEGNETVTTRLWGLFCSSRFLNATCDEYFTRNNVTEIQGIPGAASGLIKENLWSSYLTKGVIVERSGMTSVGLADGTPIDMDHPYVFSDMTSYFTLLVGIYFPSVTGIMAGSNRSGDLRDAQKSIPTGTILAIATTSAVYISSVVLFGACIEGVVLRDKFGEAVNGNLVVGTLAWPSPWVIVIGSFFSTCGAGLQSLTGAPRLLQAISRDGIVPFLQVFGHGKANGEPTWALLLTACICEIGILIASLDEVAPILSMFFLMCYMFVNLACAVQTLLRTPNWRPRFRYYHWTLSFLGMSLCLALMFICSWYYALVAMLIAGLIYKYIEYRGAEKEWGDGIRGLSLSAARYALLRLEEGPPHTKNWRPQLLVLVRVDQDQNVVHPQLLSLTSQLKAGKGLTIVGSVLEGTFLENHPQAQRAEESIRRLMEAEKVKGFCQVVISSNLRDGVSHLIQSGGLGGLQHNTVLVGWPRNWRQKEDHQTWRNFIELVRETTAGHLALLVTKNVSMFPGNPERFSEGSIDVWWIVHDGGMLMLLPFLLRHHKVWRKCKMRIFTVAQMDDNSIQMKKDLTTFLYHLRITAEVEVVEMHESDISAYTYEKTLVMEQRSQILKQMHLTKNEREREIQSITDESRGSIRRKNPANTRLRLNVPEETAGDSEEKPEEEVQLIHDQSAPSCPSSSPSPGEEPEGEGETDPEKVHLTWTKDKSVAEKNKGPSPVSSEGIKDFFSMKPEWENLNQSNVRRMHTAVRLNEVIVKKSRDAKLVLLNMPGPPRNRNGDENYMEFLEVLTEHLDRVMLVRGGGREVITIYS
For `COc1ccc(CCNS(=O)(=O)c2cccc3cccnc23)cc1OC`, the B-score of Tl+ flux slope (higher = more flux/activation; lower = inhibition) is -0.941 (inactive). Next, `Cc1nc(C(=O)N2CCCC(C(=O)c3ccc(Cl)cc3)C2)cs1` (stereo not given): -0.00258 (inactive); `O=C(Nc1nnc(C2COc3ccccc3O2)o1)c1ccc(F)cc1` (stereo not given): 15 (active); `C=CCC(Nc1ccccc1)c1cccc(OC)c1OC` (stereo not given): -1.46 (inactive). Next, `CCc1nnc(NC(=O)c2sc3nc(C)cc(COC)c3c2N)s1`: 0.922 (inactive); `O=[N+]([O-])/C=C1\CCCCCN1`: 0.62 (inactive); `COc1ccc(OCc2cccc(C(=O)N3CCCC3)c2)cc1`: 0.115 (inactive).

For the compound `COC(=O)c1cccnc1NC(=S)NC(C)C`, the B-score of Tl+ flux slope (higher = more flux/activation; lower = inhibition) is 37.7 (active). Then `Cc1ccc(-c2n[nH]c(=S)n2/N=C/c2cc3c(cc2[N+](=O)[O-])OCO3)cc1`, with 0.106 (inactive); and `C#CCNC(=O)C1=C[C@@H](c2ccccc2)[C@H](CCCO)[C@@H](OCC)O1`, with 0.698 (inactive).

With `S=c1[nH]nc(-c2ccccc2)n1/N=C/c1c[nH]c2ccccc12`, the B-score of Tl+ flux slope (higher = more flux/activation; lower = inhibition) was 0.491 (inactive).

Take `Cc1ccc(S(=O)(=O)N2CCN(C(=O)COC(=O)c3c(C)noc3C)CC2)c(C)c1`: the B-score of Tl+ flux slope (higher = more flux/activation; lower = inhibition) was 0.177 (inactive). Next, `COc1ccc(OCC(=O)NNC(=O)c2ccc(-c3ccccc3)cc2)cc1`: -0.294 (inactive); `Cc1ccc(S(=O)(=O)NC2(C(F)(F)F)NC(=O)N(CCc3ccccc3)C2=O)cc1` (stereo not given): -0.615 (inactive).

`Cn1nc(C(F)(F)F)c(-c2ccc(F)cc2)c1NC(=O)CSCC(=O)O`: the B-score of Tl+ flux slope (higher = more flux/activation; lower = inhibition) is 0.439 (inactive). Next, `CCCc1cc(-c2n[nH]c(=S)n2Cc2ccccc2)cs1`: 4.54 (active); `N#C/C(=C\N1CCOCC1)S(=O)(=O)c1ccc(Cl)cc1`: -0.211 (inactive); `Fc1ccc(NC(=S)N2CCc3[nH]c4ccccc4c3C2)cc1`: -0.241 (inactive).

On to `Cc1cccc(OCC(=O)Nc2ccccc2F)c1`, for which the B-score of Tl+ flux slope (higher = more flux/activation; lower = inhibition) was 0.917 (inactive). Next, `O=C(Nc1nc(-c2ccncc2)cs1)C1COc2ccccc2O1` (stereo not given): -0.139 (inactive).

Turning to `Cc1ccc(F)cc1NC(=O)N1CCCN(c2ccc(C(F)(F)F)cn2)CC1`, the B-score of Tl+ flux slope (higher = more flux/activation; lower = inhibition) was 0.46 (inactive). Then `N#Cc1nc(COc2ccc(-c3ccccc3)cc2)oc1NCc1cccnc1`, with -4.77 (active); and `O=C(CN1CCCC1)N1CCN(c2ccccc2)CC1`, with 0.962 (inactive); and `c1ccc2c(C[n+]3csc4ccccc43)cccc2c1`, with 4.99 (active). Then `C=CCNC(=S)N1CCc2[nH]c3ccccc3c2C1`, with -0.783 (inactive). Next, `O=C(NC1(C(F)(F)F)NC(=O)N(C2CCCCC2)C1=O)c1ccco1` (stereo not given): 0.89 (inactive).

Turning to `Cc1cc(C)c2cc(CN(Cc3cccs3)Cc3nnnn3CC3CCCO3)c(=O)[nH]c2c1` (stereo not given), the B-score of Tl+ flux slope (higher = more flux/activation; lower = inhibition) is -3.73 (active). Then `Nc1c(C(=O)NCc2ccccc2)nnn1Cc1cccc(Cl)c1`, with -1.02 (inactive). With `COc1ccc(N2C(=O)CNC2=S)cc1`, the B-score of Tl+ flux slope (higher = more flux/activation; lower = inhibition) is 0.069 (inactive). Next, `CCCCN1Cc2c(nc3cc(-c4ccccc4)[nH]n3c2=O)C1=O`: -0.758 (inactive). Next, `CC(=O)c1c(C)[nH]c(=S)c(C#N)c1-c1ccc(F)cc1`: 0.0246 (inactive); `O=C(Cn1cnc2c(nnn2Cc2ccc(F)cc2)c1=O)NCc1ccc2c(c1)OCO2`: -2.61 (active). For the compound `COC(=O)c1sccc1NC(=O)CSc1ccccc1NS(=O)(=O)c1cc(Cl)ccc1Cl`, the B-score of Tl+ flux slope (higher = more flux/activation; lower = inhibition) is 18.4 (active). Next, `O=C(c1ccc(F)cc1)N1CCC(n2nnc3ccccc32)CC1`: 1.38 (inactive); `NS(=O)(=O)c1ccc(NC(=S)NC(=O)c2cccc(Br)c2)cc1`: 1.13 (inactive); `[O-][N+]12CCCCC1CCCC2CO` (stereo not given): -0.0478 (inactive). Then `CCCc1ccc(C(=O)[C@@H]2[C@@H](C(C)=O)N3c4ccc(F)cc4C=C[C@@H]3[C@@]23C(=O)Nc2ccccc23)cc1`, with 0.383 (inactive); and `Cc1cc(C(=O)NNC(=S)NC(C)c2ccccc2)cs1` (stereo not given), with -1.17 (inactive); and `O=c1[nH]c2ccccc2s1`, with 10.2 (active). Regarding `COc1ccc(/C=C/C(=O)c2cc(Br)ccc(=O)c2O)cc1`, the B-score of Tl+ flux slope (higher = more flux/activation; lower = inhibition) was 22.3 (active). Next, `NS(=O)(=O)c1ccc(NS(=O)(=O)/C=C/c2ccccc2)cc1`: 0.851 (inactive); `CN(C)c1ccc(/C=C/C(=O)c2ccc(O)cc2)cc1[N+](=O)[O-]`: -1.51 (inactive). Next, `CC(C)(C)C(=O)NNC(=O)c1ccc(Oc2cc(Cl)cc(Cl)c2)o1`: 4.1 (inactive). Next, `COCc1cc(=O)[nH]c(SC)n1`: -0.453 (inactive); `O=C1CCCC(O)=C1N=Nc1ccc(S(=O)(=O)N2CCOCC2)cc1`: -0.62 (inactive).

In the case of `CN(Cc1cccc2ncccc12)C(=O)CC1C(=O)NCCN1Cc1ccc(F)cc1` (stereo not given), the B-score of Tl+ flux slope (higher = more flux/activation; lower = inhibition) was -0.00882 (inactive). Then `O=C(Nc1ccn(Cc2ccccc2)n1)c1cccc(F)c1`, with -4.17 (active); and `Cc1cccc(OCc2ccc(C(=O)Nc3ccc(F)cc3)cc2)c1`, with 0.491 (inactive); and `COc1ccccc1OCC(=O)O/N=C(\N)c1ccccn1`, with 0.265 (inactive).

In the case of `Cc1cc(C)nc(Nc2n[nH]c(-c3ccccc3N)n2)n1`, the B-score of Tl+ flux slope (higher = more flux/activation; lower = inhibition) is 0.274 (inactive). For the compound `COc1ccc(OC)c(S(=O)(=O)Nc2ccccc2F)c1`, the B-score of Tl+ flux slope (higher = more flux/activation; lower = inhibition) was 1.79 (inactive).

Turning to `O=C(O)c1ccccc1OCc1ccccc1Cl`, the B-score of Tl+ flux slope (higher = more flux/activation; lower = inhibition) is 0.00686 (inactive). Next, `CN1CCN(c2ccc(S(=O)(=O)N3CCOCC3)cc2NC(=O)CCc2ccccc2)CC1`: 0.193 (inactive). Next, `COc1ccc(C)cc1S(=O)(=O)NCCc1ccccc1`: 0.198 (inactive); `S=C(NNC(=S)NC1CC2CCC1C2)NC1CC2C=CC1C2` (stereo not given): 0.801 (inactive); `CCc1nc(NCCO)c(C#N)c2c1CCCC2`: -0.68 (inactive).

For `CCc1nc2sc3c(Cl)ncnc3c2c2c1CCCC2`, the B-score of Tl+ flux slope (higher = more flux/activation; lower = inhibition) was 1.2 (inactive). Then `COc1ccc([N+](=O)[O-])cc1NC(=O)CCc1ccccc1`, with -1.49 (inactive); and `O=C(CSc1nnc(-c2c[nH]c3ccccc23)o1)c1ccccc1`, with 0.154 (inactive); and `Oc1oc(-c2ccccc2Br)nc1/C=N/c1ccccn1`, with 1.39 (inactive).
